# Source: PubChem (several laboratories)
# The list is not random: actives were taken first. Their share in the collection is about 4.8%.
# Mdm2-MdmX inh – disrupts the human Mdm2-MdmX interaction; SaOS-2 split-luciferase Mdm2/MdmX complementation, luminescence; O15151+Q00987; AID 485346; inhibition, % at 8 µM; 330,000 compounds, 3% hits;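 active = inhibition of at least 50% at 8 µM in the primary screen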
# Beta apoptosis – beta cell apoptosis inhibition | 300,000 compounds, 0.8% hits | INS-1E cytokine-induced death, ATP luminescence, 48 h; percent of positive-control rescue, neutral wells zero | protection from apoptosis, % (no concentration beside the values);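 active = Every replicate reaches about 75%, or at least half do and their mean reaches it too, limit read from the data; inconclusive = At least half of replicates reach the limit but their mean does not; inactive = Under half of replicates reach the limit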;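 note: higher means more ATP so stronger rescue from cytokine killing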
# Calb FLC – affects C. albicans growth with fluconazole | C. albicans CaCi-2 (fluconazole-resistant clinical isolate) + fluconazole, Alamar Blue growth, 48 h | growth inhibition, % (concentration not given with the values) | 300,000 compounds, 0.57% hits;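 active = growth inhibition above about 58% in most replicates, limit read from the data, passing the limit was not always enough; inconclusive = exactly half the replicates above a set limit; inactive = most replicates below a set limit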;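 note: all wells also contain fluconazole at 8 µg/ml as a sub-toxic cotreatment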
# CSC inhib – cancer stem cell inhibition. cancer stem cell-like cells viability, luminescence. inhibition, % at 7.5 µM. 300,000 compounds, 1.1% hits. AID 2717; in the data active = inhibition above about 75%; inconclusive = no clear call, values can overlap the other calls; tested in HMLE shEcad cells
# MPTP block – inhibitors of mitochondrial permeability transition pore. AID 602449. inhibition, % at 10 µM. 360,000 compounds, 1.4% hits. isolated mouse mitochondria, Ca2+ swelling absorbance, 30 min;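 active = inhibition of 50% or more, scaled per plate between neutral and stimulator controls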
# Rh123 counter – membrane potential counter-screen of mitochondrial pore inhibitors. isolated mitochondria, Rhodamine 123 fluorescence. shares compounds with MPTP block. inhibition, % at 10 µM. 5,000 compounds, 78% hits; in the data active = inhibition above about 22%
# MPTP abs DR – MPTP inhibition, dose response swelling confirmation; isolated mitochondria swelling, absorbance; shares compounds with MPTP block; 780 compounds, 58% hits; IC50, µM; AID 651561; in the data active = IC50 below about 20 µM
# MPTP counter DR – MPTP inhibitor counter-screen activity, dose response; 780 compounds, 49% hits; isolated mitochondria counterscreen, fluorescence read-out; shares compounds with MPTP block; AID 651564; IC50, µM; in the data active = IC50 below about 80 µM
# Hits are given with their value; - = inactive; ? = inconclusive; . = no result shown; + = active, no number.
SMILES,Mdm2-MdmX inh,Beta apoptosis,Calb FLC,CSC inhib,MPTP block,Rh123 counter,others
COCCNC(=O)C1(C)CCCN(C(=O)c2ccccc2F)C1 (stereo not given),.,.,.,.,-,.,
O=C1CCN(S(=O)(=O)c2ccc(Cl)cc2)CCN1,-,-,-,-,-,.,
O=C(Nc1ccccc1N1CCOCC1)c1ccccc1NS(=O)(=O)c1ccc(F)c(F)c1,-,-,-,-,62,98,
Cn1nc(C(=O)Nc2cccc(Cl)c2)cc1C(=O)Nc1cccc(Cl)c1,-,-,-,-,57,84,
Cc1ccc(C(C)C)c(OCC(=O)NC(=S)Nc2ccccc2N2CCOCC2)c1,-,-,.,-,-,.,
CCCc1ccc(Oc2cn[nH]c2-c2ccc(O)c(C)c2O)cc1,-,.,-,123.5,88.9,83.1,
S=C(NCCc1ccc(Cl)cc1)NC1CCCCC1,-,-,-,-,-,.,
O=C(NCCc1ccccc1C(F)(F)F)C1CCC(=O)N(CCCN2CCCC2=O)C1 (stereo not given),-,-,-,-,-,.,
O=C1c2ccccc2C(c2nnnn2-c2ccc3c(c2)OCCO3)N1Cc1cccc(F)c1 (stereo not given),.,.,.,.,-,.,
O=C(Nc1ccc(OC(F)F)c(Cl)c1)c1cccc(OC(F)F)c1,-,-,-,-,97.0,94.8,
COC(=O)c1ccc(C(NC(=O)OCc2ccccc2)/C(F)=C/[C@@H](C)C(=O)NCc2ccc(-c3ccccc3)cc2)cc1 (stereo not given in full),-,-,.,-,.,.,
COc1ccc(-c2nc3ccc([N+](=O)[O-])cc3[nH]2)cc1,.,-,-,-,58,53,
COc1ccc(Cl)cc1-c1noc([C@@H]2O[C@H](CO)[C@H](O)[C@H](O)[C@H]2O)n1,.,.,.,.,-,.,
N#Cc1cc(NC(=O)c2ccc(Cl)cc2)ccc1Sc1ccccc1,.,.,.,.,73,96,
Cc1ccc(C(OCC(O)CNC(C)c2ccccc2)c2ccccc2)cc1 (stereo not given),-,-,-,-,80.4,-,MPTP abs DR=7.07;MPTP counter DR=23.2
COC(=O)c1ccc(NC(=S)NC2CC3CCC2C3)cc1 (stereo not given),-,-,-,-,101.4,91.0,
O=C(Nc1ccc(Oc2ccccc2)cc1)c1cnc2n(c1=O)CCS2,-,.,-,-,92,61,
Cc1ccc(C(OCC(O)CNC(CO)C(O)c2ccc([N+](=O)[O-])cc2)c2ccccc2)cc1 (stereo not given),-,-,-,-,85.4,-,MPTP abs DR=17;MPTP counter DR=62.1
CCN1CCN(C(=O)c2cc(COc3ccc(F)cc3F)on2)[C@@H](C)C1=O,-,-,-,-,-,.,
O=C(NCc1ccco1)c1sc(=S)n2c1[nH]c(=O)c1ccccc12,-,-,93,-,89,77,
Cc1ccccc1C(=O)c1cccn1CC(=O)NCCCN1CCCCC1,-,-,-,.,-,.,
CN1/C(=C\C=C2/C(=O)Oc3ccccc3C2=O)C(C)(C)c2ccccc21,.,-,-,-,.,.,
Cc1onc(-c2ccc(Cl)cc2)c1-c1ccnc(SCC(=O)Nc2cc(Cl)cc(Cl)c2)n1,-,-,-,-,50,51,
C=CCSC1=N/C(=C\c2cc(OCC)c(OC(C)=O)c([N+](=O)[O-])c2)C(=O)S1,-,-,-,-,98,63,
O=S(=O)(c1ccccc1)N1CCC(O)(CSc2ccc(Cl)cc2)CC1,-,-,-,-,98.0,84.4,
SMILES,Mdm2-MdmX inh,Beta apoptosis,Calb FLC,CSC inhib,MPTP block,Rh123 counter,others
CC(C)c1ccc(CNc2c([N+](=O)[O-])c(=O)oc3ccccc23)cc1,-,-,-,-,87.1,94.5,
O=C(N/N=C1\CC(c2ccccc2)Oc2ccccc21)c1ccc(O)cc1 (stereo not given),-,-,-,-,-,.,
COc1ccc(NC(=O)c2ccc(NCCCN3CCOCC3)c([N+](=O)[O-])c2)cc1,-,-,-,-,-,.,
CC(C)c1ccccc1NCC(=O)N1CCN(Cc2ccccc2)CC1,-,-,-,-,-,.,
NN/C(=C\[N+](=O)[O-])Nc1ccc(Cl)cc1,-,-,-,-,55.3,86.5,
CC(O)(c1cccc(F)c1)c1nc(-c2cnc3ccccc3c2)cs1 (stereo not given),.,.,.,.,-,.,
COc1ccc(NC(=S)NNc2ccc([N+](=O)[O-])cc2S(=O)(=O)Nc2ccc(C)cc2C)cc1,-,-,?,-,97,56,
O=C1N(Cc2ccccc2)c2ccc(Br)cc2[C@]12C[C@H](O)CO2,.,.,.,.,-,.,
COc1ccc(C2c3ccc(O)cc3Oc3ncn(Cc4ccccc4)c(=N)c32)cc1OC (stereo not given),-,-,-,-,-,.,
Cc1ccc(NC(=O)C(C)c2ccc([N+](=O)[O-])cc2)cc1Cl (stereo not given),-,-,-,-,79.9,87.0,
CC(=O)Oc1ccccc1C(=O)Nc1ccccc1,-,-,-,-,-,.,
O=C(Nc1ccncc1)Nc1cccc(Cl)c1,-,-,-,-,57,95,
O=C(NNc1ccccc1Br)C(=O)n1ccc2ccccc21,-,-,-,85.1,56.8,57.0,
COc1cccc(C=NN(C)c2c([N+](=O)[O-])cc(C(F)(F)F)cc2[N+](=O)[O-])c1O,.,.,.,.,-,.,
CC1(C)Oc2ccc3ccc(=O)oc3c2/C(=C/Nc2cccc(O)c2)C1=O,-,-,-,.,-,.,
COc1ccc2nc(-c3ccccc3)[nH]c2c1,-,-,-,-,-,.,
Cc1ccc([C@@H]2CC(=O)[C@@H]3CN(S(=O)(=O)c4ccc(C)cc4)[C@H](c4ccccc4)C[C@@H]3N2S(=O)(=O)c2ccc(C)cc2)cc1,.,.,.,.,-,.,
COc1cccc(NC(=S)NC(Cc2ccccc2)c2ccccc2)c1 (stereo not given),.,.,.,.,57,90,
COc1ccccc1-c1ccc([C@@H]2C[C@H]3[C@H](CON3C)CN2C(=O)c2ccc(-c3ccccc3)cc2)cc1,.,.,.,.,-,.,
S=C1NC2=C(CCC/C2=C\c2ccccc2)C(c2ccccc2)N1 (stereo not given),-,-,-,-,-,.,
O=C1NC(=S)SC1=Cc1ccccc1Br,.,.,.,.,94.2,73.5,
Cc1ccc(NC(=O)Nc2cnccn2)cc1Cl,-,-,-,-,62.8,64.5,
O=C1NC(=O)C(=Cc2ccc(Cl)cc2Cl)S1,.,.,.,.,81.0,93.6,
O=C(CSc1ccccc1)Nc1ccc(Cl)c(S(=O)(=O)N2CCOCC2)c1,-,-,.,-,-,.,
CCSc1ncc(Cl)c(C(=O)Nc2ccccc2Cl)n1,-,-,-,-,-,.,
SMILES,Mdm2-MdmX inh,Beta apoptosis,Calb FLC,CSC inhib,MPTP block,Rh123 counter,others
CCCCOc1ccc(C(=O)OC2CC(C)N(C)CC2C)cc1 (stereo not given),-,-,-,-,83,-,MPTP abs DR=9.7;MPTP counter DR=74
OCCN1CCN(CC/C=C2/c3ccccc3Sc3ccc(C(F)(F)F)cc32)CC1,-,-,-,-,91,-,
O=c1oc2ccccc2c(NCc2ccccc2F)c1[N+](=O)[O-],-,-,-,-,-,.,
c1ccc2c(c1)OCC(CNc1ncnc3sccc13)O2 (stereo not given),.,107.1,79.7,-,99.4,103.0,
N#Cc1c(-c2ccccc2)cc(-c2cccs2)nc1SCC(=O)O,-,-,-,-,-,.,
CN(C)CCCNC(=O)CCc1nc2ccccc2c(=O)[nH]1,-,-,-,-,74,-,MPTP abs DR=-;MPTP counter DR=-
O=C(c1cc(C2CC2)nc2ccc(Br)cc12)N1N=C(C(F)F)CC1(O)C(F)F (stereo not given),-,-,-,-,75,84,
O=C(NCc1ccccc1)C(c1ccco1)N1CCN(c2ccccc2F)CC1 (stereo not given),.,.,.,.,-,.,
